Our source for the activation values is PubChem BioAssay AID1053180 (Broad Institute, 2014).

Several values for one entry are separate records, joined by “and”; a condition that tells them apart may be missing. Equal entries are not always repeated. Among all 9,600 compounds or so, about 20 (0.2%) were called active.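 The calls were made as follows: active = highest normalized replicate activity of 15 or more, or at least half the replicates reach 15 or more; inactive = neither condition met.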 The entries come from a sample that favours actives as a whole. Some structures have more than one record in an assay (separate samples or runs), and their calls can disagree.

This assay is described as follows: Pax4 mRNA upregulation in alpha cells – RT-PCR, mouse alpha TC1 cells, single point, primary screen (AID 1053180).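 Also: Pax4 Ct normalized to GAPDH with activation seen as lower delta delta Ct; plate controls were plate neutral control wells for no effect and Pax4 plasmid positive control for full effect.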 Particulars: Pax4 mRNA qPCR, 6 days, at 10 µM, stronger effect = higher value, 100% = Pax4 plasmid added at qPCR.
In the case of `C[C@H]1CN([C@@H](C)CO)C(=O)c2cc(NS(=O)(=O)c3ccc(F)cc3)ccc2O[C@H]1CN(C)C(=O)Nc1ccccc1`, the activation is 0.002% (inactive).
In the case of `CNC[C@H]1OCc2cn(nn2)CCCC(=O)N([C@@H](C)CO)C[C@H]1C` it was 0.005% (inactive); in that of `O=C(NCc1ccccc1)[C@H]1[C@H](CO)[C@H]2Cn3c(cccc3=O)[C@@H]1N2C(=O)Cc1ccccn1`, 0% (inactive); in that of `CN1C(=O)c2cc(NC(=O)c3cscn3)ccc2OC[C@H]2O[C@H](CC(=O)NCc3ccc(Cl)c(Cl)c3)CC[C@@H]21`, 0.0025% (inactive).
For `C/C=C/c1ccc([C@@H]2[C@@H](CO)N3C(=O)CN(Cc4ccc(F)cc4)C[C@@H]23)cc1`, the activation is 0.0005% (inactive).
In the case of `N#Cc1cccc(-c2ccc(C3[C@@H]4CN(Cc5ccccc5)C[C@H]3N4)cc2)c1` (stereo partly drawn) it was 2.74% (inactive) and 0.113% (inactive); in that of `O=C(C[C@H]1C[C@@H]2c3cc(NC(=O)NC4CCCC4)ccc3O[C@@H]2[C@@H](CO)O1)NCc1ccccc1F`, 0.0035% (inactive).
For `CN(C)C(=O)c1ccc(-c2ccc(C3[C@@H]4CN(Cc5ccccc5Cl)C[C@H]3N4)cc2)cc1` (stereo partly drawn) the value was 0.0085% (inactive).
Regarding `COc1cc(CN2C[C@@H]3N[C@H](C2)C3c2ccc(-c3ccc(C#N)cc3)cc2)cc(OC)c1` (stereo partly drawn), the activation was 3.96% (inactive) and 9.29% (active).
For `C(=C\c1ccc(C2[C@@H]3CN(Cc4nccs4)C[C@H]2N3)cc1)/c1ccccc1` (stereo partly drawn) the value was 0.714% (inactive) and 0.0635% (inactive); for `CN(C)C(=O)c1cccc(-c2ccc(C3[C@@H]4CN(Cc5ccccc5F)C[C@H]3N4)cc2)c1` (stereo partly drawn), 1.26% (inactive) and 21.9% (active).
As to `Fc1ccc(-c2ccc(C3[C@@H]4CN(Cc5ccccc5)C[C@H]3N4)cc2)cc1` (stereo partly drawn), the activation is 1.66% (inactive) and 0.0585% (inactive).
In the case of `Fc1cccc(CN2C[C@@H]3N[C@H](C2)C3c2ccc(/C=C/c3ccccc3)cc2)c1` (stereo partly drawn) it was 3.54% (inactive) and 8.86% (active); in that of `Fc1ccccc1-c1ccc(C2[C@@H]3CN(Cc4ccccn4)C[C@H]2N3)cc1` (stereo partly drawn), 0.412% (inactive) and 0.0165% (inactive); in that of `O=S(=O)(c1ccc(F)cc1)N1C[C@@H]2N[C@H](C1)C2c1ccc(/C=C/c2ccccc2)cc1` (stereo partly drawn), 8.33% (active) and 0.035% (inactive).
In the case of `Cc1cccc(-c2ccc(C3[C@@H]4CN(Cc5cccc(F)c5)C[C@H]3N4)cc2)c1` (stereo partly drawn) it was 50.5% (active) and 0.557% (inactive).
In the case of `Cc1nc(N2[C@@H](C#N)[C@@H](c3ccccc3)[C@@H]2CO)sc1C` it was 0.0005% (inactive); in that of `COc1ccc2c3c([nH]c2c1)[C@H](CO)N(C(=O)Nc1ccc(F)cc1)CC31CN(S(=O)(=O)c2ccc(C)cc2)C1`, 0.006% (inactive).
As for `COc1ccc(S(=O)(=O)N(C)C[C@@H]2Oc3c(NC(=O)c4nc5ccccc5s4)cccc3C(=O)N([C@@H](C)CO)C[C@@H]2C)cc1`, the activation is -0.002% (inactive).
With `Cc1ccccc1-c1ccc(C2[C@@H]3CN(Cc4ccc5c(c4)OCO5)C[C@H]2N3)cc1` (stereo partly drawn), the activation was 0.039% (inactive) and 0.046% (inactive).
For the molecule `N#C[C@@H]1[C@H](c2ccccc2C2=CCCCC2)[C@H](CO)N1C(=O)CN1CCOCC1`, the activation is 0% (inactive).
For `CS(=O)(=O)Nc1ccc2c(c1)[C@@H]1C[C@@H](CC(=O)NCc3cc(F)ccc3F)O[C@H](CO)[C@@H]1O2`, the activation was 0.007% (inactive).
Regarding `O=C1CNC[C@@H]2[C@H](c3ccc(-c4ccccc4F)cc3)[C@@H](CO)N12`, the activation is 0% (inactive).
In the case of `COc1ccc(S(=O)(=O)Nc2ccc3c(c2)CC(=O)N([C@H](C)CO)C[C@@H](C)[C@@H](CN(C)Cc2ccc(C(=O)Nc4ccccc4N)cc2)O3)cc1` it was 0.03% (inactive); in that of `CO[C@H](CN(C)C(=O)C1CCOCC1)[C@@H](C)CN(C(=O)Nc1ccc(C(F)(F)F)cc1)[C@@H](C)CO`, 0.0085% (inactive).
In the case of `CO[C@@H]1CN(C)C(=O)c2ccc(NC(=O)Nc3cc(F)ccc3F)cc2OC[C@H](C)N(C(=O)c2ccccn2)C[C@@H]1C` it was 0.0015% (inactive); in that of `O=C(CN1CCOCC1)N[C@@H]1CC[C@@H](CCn2cc(C3CC3)nn2)O[C@@H]1CO`, 0.0035% (inactive); in that of `COc1ccc(-c2ccc(C3[C@@H]4CN(S(=O)(=O)c5ccccc5C)C[C@H]3N4)cc2)cc1` (stereo partly drawn), 0.369% (inactive) and 0.0145% (inactive).
With `C[C@H](CO)N1C[C@H](C)[C@@H](CN(C)Cc2ccccc2)Oc2c(NC(=O)Cc3cn(C)c4ccccc34)cccc2C1=O`, the activation is 13.8% (active).
In the case of `O=C(CC1CC1)N1CC[C@@H]2[C@H]1c1cc(-c3ccc(F)cc3)ccc1N[C@@H]2CO` it was 0.0045% (inactive); in that of `N#C[C@@H]1[C@@H](c2ccccc2-c2ccccc2F)[C@H](CO)N1C(=O)Cc1ccccc1`, 0.001% (inactive).
For `CCCN1C[C@H](C)[C@H](OC)CN(C)C(=O)c2ccc(NS(=O)(=O)c3cn(C)cn3)cc2OC[C@@H]1C` the value was 0.0005% (inactive); for `CO[C@H]1CN(C)C(=O)c2cc(NC(=O)Nc3cccc(Cl)c3)ccc2OC[C@H](C)N(C(=O)Nc2c(C)noc2C)C[C@@H]1C`, 0.004% (inactive).
Regarding `C[C@H]1CN([C@@H](C)CO)C(=O)c2ccccc2-c2ccccc2CO[C@H]1CN(C)Cc1ccc2c(c1)OCCN2C`, the activation is 0.073% (inactive).
For the molecule `O=C(c1ccccn1)N1CC[C@@H]2[C@@H](CO)Nc3ccc(C#Cc4cccnc4)cc3[C@@H]21`, the activation is 0.001% (inactive).
Take `O=C1Nc2ccccc2OCc2cn(nn2)CC[C@H]1Cc1ccc(-c2ccccc2)cc1`: the activation is 0.059% (inactive).
For `CC(=O)N1[C@@H]2Cn3c(ccc(-c4cccnc4)c3=O)[C@H]1[C@@H](C(=O)NC1Cc3ccccc3C1)[C@@H]2CO`, the activation is 0% (inactive).
For `COc1cccc(C#Cc2ccc([C@H]3[C@H](CO)N4C(=O)CN(C(=O)Cc5cccnc5)C[C@@H]34)cc2)c1` the value was 0% (inactive); for `CO[C@H]1CC[C@@H]2CCOc3ccc(C#N)cc3C(=O)N(C)[C@H](C)C(=O)N(C)C[C@@H]1O2`, 0.001% (inactive); for `CO[C@H]1CN(C)C(=O)c2cc(NC(=O)C3CCCCC3)ccc2OC[C@@H](C)N(C(=O)c2ccccc2)C[C@@H]1C`, -0.0005% (inactive).
For `C[C@H]1CN([C@@H](C)CO)C(=O)c2cccc(NC(=O)c3cnccn3)c2O[C@@H]1CN(C)C(=O)NC1CCCCC1` the value was 0.0055% (inactive); for `C[C@H](NC(=O)C[C@H]1C=C[C@@H](NC(=O)c2cccnc2)[C@H](CO)O1)c1ccccc1`, 0.0005% (inactive); for `CN1c2ccc(-c3ccccc3)cc2[C@@H]2[C@@H](CCN2C(=O)NC2CCCCC2)[C@H]1CO`, 0.001% (inactive).
